Compounds without any hit were thinned out: in the full panel of roughly 83,000, 20% have a hit.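 Single-dose data. Exposure time 48 hours. Values below 10 considered active.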 The source made the active and inactive calls.
Columns and labels:
Test in all cases: NCI-60 one-dose screen, 48 h (100 = growth as untreated, 0 = no growth, -100 = all killed)
Settings in all cases: 10 µM unless noted
NCI-H23 lung = system: NCI-H23 lung
NCI-H226 lung = system: NCI-H226 lung
NCI-H322M lung = system: NCI-H322M lung
HOP-62 NSCLC = system: HOP-62 NSCLC
NCI-H460 lung = system: NCI-H460 lung
HOP-92 NSCLC = system: HOP-92 NSCLC
NCI-H522 lung = system: NCI-H522 lung
A549/ATCC NSCLC = system: A549/ATCC NSCLC
786-0 renal = system: 786-0 renal
COLO 205 colon = system: COLO 205 colon
DU-145 prostate = system: DU-145 prostate
K-562 leukemia = system: K-562 leukemia
MALME-3M melanoma = system: MALME-3M melanoma
MDA-MB-231 breast = system: MDA-MB-231 breast
RXF 393 renal = system: RXF 393 renal
SF-268 CNS = system: SF-268 CNS
SF-295 CNS = system: SF-295 CNS
SF-539 CNS = system: SF-539 CNS
UACC-257 melanoma = system: UACC-257 melanoma
M14 melanoma = system: M14 melanoma

Measured: growth

Nc1n[nH]c2ccc([C@@H]3Nc4ccc5[nH]ncc5c4[C@H]4C5C=CC(C5)[C@@H]34)cc12 (stereo not given in full)
active: NCI-H226 lung -6.81% | NCI-H460 lung -10.8% | COLO 205 colon 2.87% | DU-145 prostate 8.03% | K-562 leukemia 8.61% | SF-295 CNS 1.53% | SF-539 CNS -31.4% | M14 melanoma 4.56%
inactive: NCI-H23 lung 14.1% | NCI-H322M lung 43.8% | HOP-62 NSCLC 41.8% | HOP-92 NSCLC 61.2% | NCI-H522 lung 14.3% | A549/ATCC NSCLC 20.1% | 786-0 renal 30.3% | MALME-3M melanoma 43.1% | MDA-MB-231 breast 25.5% | RXF 393 renal 17.8% | SF-268 CNS 20.3% | UACC-257 melanoma 68.6%

O=c1cc(CSc2nnc(-c3ccc(F)cc3)o2)c2ccc3ccccc3c2o1
inactive: NCI-H23 lung 84.3% | NCI-H226 lung 81.1% | NCI-H322M lung 100% | HOP-62 NSCLC 75.4% | NCI-H460 lung 101% | HOP-92 NSCLC 92.2% | NCI-H522 lung 83.8% | A549/ATCC NSCLC 85.5% | 786-0 renal 104% | COLO 205 colon 117% | DU-145 prostate 107% | K-562 leukemia 93.9% | MALME-3M melanoma 107% | MDA-MB-231 breast 87.2% | RXF 393 renal 107% | SF-268 CNS 96.4% | SF-295 CNS 89.5% | SF-539 CNS 98.1% | UACC-257 melanoma 103% | M14 melanoma 103%

O=C(O)c1c(=O)cccc2ssc12
inactive: NCI-H322M lung 62.1% | UACC-257 melanoma 54.1%
active: NCI-H23 lung 0.447% | NCI-H226 lung -14.8% | HOP-62 NSCLC -45.5% | NCI-H460 lung 1.81% | HOP-92 NSCLC -0.323% | NCI-H522 lung -0.415% | A549/ATCC NSCLC -51% | 786-0 renal -10.1% | COLO 205 colon -45.7% | DU-145 prostate -64.5% | K-562 leukemia 4.02% | MALME-3M melanoma -58.3% | MDA-MB-231 breast -57.3% | RXF 393 renal -66.8% | SF-268 CNS -38.6% | SF-295 CNS -6.02% | SF-539 CNS -18.6% | M14 melanoma 3.29%

— PubChem BioAssay (NCI)
